About 18,000 (9%) of roughly 200,000 compounds were called active. Only a selection was taken, and actives are over-represented in it overall. Values without a mark were called inactive. Rule as the data show it: active = inhibition above about 50%; inactive = the rest.

This test is described as follows: Leishmania major promastigote growth inhibition, primary screen (AID 1063).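 Also: promastigotes grown with compound for 44 hours at 28 °C.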 The note with it: Leishmania major promastigotes, resazurin fluorescence viability; at 10 µM; hits give high values. (The colour change of resazurin is a common sign of viable cells or microbes.)
Regarding `CCNc1ccc(C(=O)OCC(=O)N2c3ccccc3NC(=O)C2(C)C)cc1[N+](=O)[O-]`, the inhibition is 54.4% (active).

As for `COc1ccccc1C(=O)N1CC2(C)CC1CC(C)(C)C2` (stereo not given), the inhibition is -5.56%.

With `CCOn1c(=O)c(=O)n(O)c2ccccc21`, the inhibition was -2.81%.

Turning to `CN(C)S(=O)(=O)N1CCN(c2ccc([N+](=O)[O-])cc2)CC1`, the inhibition is -7.87%.

With `Cc1cc(OCCN2CCCC2)ccc1C(C)C`, the inhibition was 96.4% (active).

In the case of `COc1ccc(NC(=S)NCc2cccs2)c(OC)c1`, the inhibition was 53.3% (active).

For the compound `O=C1CCN(C(=S)NCCc2ccccc2)CC1`, the inhibition was -11.3%.

Consider `CCc1cccc(CC)c1NC(=S)NCc1ccc2[nH]c(C)cc2c1`, for which the inhibition is 94.4% (active).

In the case of `CCCCc1ccc(NC(=S)NCCCN2CCOCC2)cc1`, the inhibition is 32.5%.

Consider `N#C/C(=C\c1ccccc1C(F)(F)F)C(=O)Nc1ccccc1F`, for which the inhibition was 7.15%.

`CCC1CCCCN1C(=O)CSc1nc2c(c(=O)n(C)c(=O)n2C)n1C` (stereo not given): the inhibition was -6.11%.

Turning to `O=C(COC(=O)c1ccco1)NCc1ccc(Cl)cc1`, the inhibition was -4.2%.

As for `Cc1ccc(S(=O)(=O)N2CCC(N3CCCCCC3)CC2)cc1`, the inhibition was 95.3% (active).

Turning to `C/C(=N\NC(=S)NCc1ccccc1)c1ccc(Cl)cc1`, the inhibition is 1.34%.

In the case of `Clc1ccc(-c2csc(-c3ccncc3)n2)cc1`, the inhibition is 5.86%.

In the case of `Cc1cc(OCCN2CCCC2)cc(C(C)C)c1`, the inhibition is 92.5% (active).

As for `CCCCCC1CCC(c2nnc(SCC(C)=O)o2)CC1` (stereo not given), the inhibition was -9.46%.

Turning to `COc1ccc(C2CC(c3cccs3)=NN2c2ccccc2)cc1` (stereo not given), the inhibition was -1.67%.

In the case of `Cc1nn(CC(=O)Nc2ccc(N(C)C)cc2)c(C)c1[N+](=O)[O-]`, the inhibition was 0.03%.

Take `COc1ccc(C(=O)NC(=S)NNC(=O)CCc2ccccc2)cc1`: the inhibition was 93.2% (active).

As for `CCC(C)NC(=O)Cn1nc(C(F)(F)F)c2c1CCC2` (stereo not given), the inhibition is -5.4%.

Take `S=c1nc(C23CC4CC(CC(C4)C2)C3)nc2sccn12`: the inhibition is -2.7%.

On to `COc1ccc(CC(=O)NC(C)CCc2ccccc2)cc1` (stereo not given), for which the inhibition is -3.88%.

For `C/C(=N\NC(=O)NC1CCCCC1)c1ccc(OC(F)F)cc1OC(F)F`, the inhibition is 46.4%.

For the compound `O=C(NCc1cccs1)c1cc(-c2ccccn2)nc2ccc(Br)cc12`, the inhibition is -5.05%.

Turning to `CCCc1nnc(SCC(=O)N2C(C)CCCC2C)n1CC` (stereo not given), the inhibition was -8.2%.

`CCOC(=O)C1(CCOc2ccccc2)CCN(C(=O)c2cncs2)CC1`: the inhibition is 6.07%.

As for `OC(COc1ccc2ccccc2c1)Cn1cncn1` (stereo not given), the inhibition is -2.08%.

For `CCOc1ccc(/C=N/Nc2nncc(-c3ccccc3)n2)cc1OC`, the inhibition was -2.97%.

Take `CC1Cc2ccccc2N1C(=O)CSc1nnc(C2CC2)n1C` (stereo not given): the inhibition is 14.8%.

As for `NS(=O)(=O)c1ccc(NC(=S)Nc2ccc(Br)c(Cl)c2)cc1`, the inhibition is 10.7%.

Take `COc1ccc(CC(=O)Nc2ccc(C(=O)NC(C)(C)C)cc2)cc1`: the inhibition is -5.15%.

For the compound `COc1ccccc1N1CCN(c2ccc([N+](=O)[O-])nc2)CC1`, the inhibition is -10.8%.

For the compound `Cn1c(N)c(C(=O)COC(=O)c2cnc(Cl)c(Cl)c2)c(=O)n(C)c1=O`, the inhibition was -4.42%.

For the compound `CC(Oc1ccccc1)C(=O)NN1Cc2ccccc2C1=N` (stereo not given), the inhibition was -3.38%.

As for `CCOC(=O)/C(=N\Nc1ccccc1[N+](=O)[O-])c1csc(Nc2ccccc2)n1`, the inhibition is 15.4%.

On to `COCc1c(N)c(C)nc(Cl)c1C#N`, for which the inhibition was 3.91%.

As for `Cn1ccc(=NC=C(C#N)C#N)c2ccccc21`, the inhibition was 7.93%.

On to `NS(=O)(=O)c1cccc(NC(=O)CSc2nc3ccccc3n2-c2ccccc2)c1`, for which the inhibition is 9.64%.

Regarding `CC(=O)Nc1ccc(S(=O)(=O)Nc2ccc(-c3ccc4nnc(C)n4n3)cc2)cc1`, the inhibition is -6.31%.

Consider `Cc1c(NC(=O)CCC2CCCCC2)cc(C(=O)N2CCOCC2)cc1[N+](=O)[O-]`, for which the inhibition is -3.89%.

As to `CCc1nc(C)cn1S(=O)(=O)c1cc([N+](=O)[O-])ccc1Cl`, the inhibition was 89.9% (active).

In the case of `CN(C)c1ccc(C(=S)N2CCN(C(=S)Nc3ccc(Cl)cc3)CC2)cc1`, the inhibition was -3.85%.

As for `CCOC(=O)c1sc(NC(=O)CSc2n[nH]c(CC)n2)nc1C`, the inhibition is -7.68%.

On to `COc1cc2c(cc1O)[C@H](Cc1ccc(Oc3cc(C[C@@H]4NCCc5cc(OC)c(O)cc54)ccc3O)cc1)NCC2`, for which the inhibition is 2.59%.

As for `CC(=O)Nc1ccc(-c2csc(NC=C3C(=O)OC(C)(C)OC3=O)n2)cc1`, the inhibition was 0.56%.

`CCc1nnc(NC(=O)CSc2nc(SC)ns2)s1`: the inhibition was -6.1%.

For `Cc1nc(N)c(Br)c(C)c1Br`, the inhibition is 1.28%.

As to `NC(=O)COC(=O)c1cc(S(=O)(=O)N2CCN(c3ccccc3)CC2)ccc1Cl`, the inhibition was -1.75%.

`CCN(CC)C(=O)C(=O)c1cn(CC(=O)NCc2ccc3c(c2)OCO3)c2ccccc12`: the inhibition is -5.27%.

Regarding `O=C(COc1ccccc1F)NNC(=O)c1ccc(N2CCCCC2)c([N+](=O)[O-])c1`, the inhibition is -1.27%.

Turning to `Cc1ccc(-c2csc(-c3c[nH]c4ccccc34)n2)cc1`, the inhibition was -3.69%.

For the compound `Cc1cc(C)cc(N(C(C)C(=O)Nc2c(C)n(C)n(-c3ccccc3)c2=O)S(C)(=O)=O)c1` (stereo not given), the inhibition was -3.81%.

With `Cc1noc(/C=C/c2ccco2)c1S(=O)(=O)N1CCC(C(=O)Nc2ccc(Cl)cn2)CC1`, the inhibition is 74.5% (active).

Turning to `CCN1CCN(c2ccc(NC(=O)c3cnccn3)cc2)CC1`, the inhibition was -5.28%.

Turning to `O=C1Nc2cc(Cl)c(Cl)cc2N(O)N1c1ccccc1Cl`, the inhibition was -6.67%.

In the case of `CCOC(=O)CN(Cc1ccc(OC)c(OC)c1)S(=O)(=O)c1ccc(OC)cc1`, the inhibition was 0.46%.

With `COc1cc(C)c(C(C)C)cc1S(=O)(=O)n1ccnc1`, the inhibition is 97.8% (active).

On to `CN(C)c1ccc2c(=O)[nH][nH]c(=O)c2c1`, for which the inhibition is -5.2%.

With `Cn1c(SCC(=O)Nc2ccc(Br)cc2F)nnc1-c1ccco1`, the inhibition is -5.27%.

In general, inhibition refers to the drop in the measured response relative to a control, in per cent.
